Results on seven molecules are retold here after PubChem BioAssay.

A short description of experiment [1]: resazurin metabolic signal in HepG2 cells – cell-based, resazurin fluorescence, 24 h, PK04 Diversity Set, profiling panel (AID 1172). The conditions noted are these: HepG2 viability, higher = more signal. In general terms: The colour change of resazurin is a common sign of viable cells or microbes.
Experiment [2] can be described thus: budding yeast growth changes without added modifier – OD600, strain BY4716, 24 h, basal condition, primary screen (AID 1173). As to conditions: S. cerevisiae BY4716 growth, OD600, 24 h; higher = more signal, called active from +8 up or from −8 down.
The nature of experiment [3]: viability profiling in MM1S myeloma cells – cell-based, resazurin fluorescence, basal, 24 h, PK04 Diversity Set, profiling panel (AID 1174).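 Also: MM1S multiple myeloma cell line.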 As to conditions: higher = more signal, called active from +8 up or from −8 down.
Experiment [4] addresses Dihydroorotate dehydrogenase (quinone), mitochondrial (Plasmodium falciparum (isolate 3D7)) (UniProt Q08210). As to the kind of experiment: inhibition of P. falciparum DHODH – biochemical, C-terminal His tag, absorbance 600 nm, primary screen (AID 1175).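 Also: recombinant parasite enzyme with a five histidine tag at its C terminus.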 As to conditions: PfDHODH enzyme, DCIP absorbance 600 nm; higher = more signal, called active from +8 up or from −8 down.

Experiment [5] can be described thus: inhibition of PAO1 biofilm formation – strain PAO1, LB-PBS medium, absorbance 600 nm, primary screen (AID 1176). The conditions noted are these: P. aeruginosa PAO1 growth/biofilm, A600, 12 h; higher = more signal.
The nature of experiment [6]: growth modulation of vineyard yeast isolate – strain RM11-1a, OD600, basal, 24 h, primary screen (AID 1177).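 Also: cultures grown under basal conditions with no added stressor.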 As to conditions: S. cerevisiae RM11-1a growth, OD600, 24 h; higher = more signal, called active from +8 up or from −8 down.
Experiment [7] in a line: growth of efflux-deficient E. coli DRC39 – strain DRC39, OD650, 24 h, E. coli filamentation inducers, primary screen (AID 1178).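 Also: growth measured as culture turbidity by optical density at 650 nm.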 As to conditions: E. coli DRC39 acrAB, higher = more signal, called active from +8 up or from −8 down.
Experiment [8] is described as follows: growth of efflux-deficient E. coli DRC39 – strain DRC39, OD650, 48 h, E. coli filamentation inducers, primary screen (AID 1179).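 Also: screen aims at cell division blockers that make cells filament.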 As to conditions: E. coli DRC39 delta-acrAB growth, higher = more signal, called active from +8 up or from −8 down.
Experiment [9] can be described thus: viability profiling in RPMI8226 myeloma cells – cell-based, resazurin fluorescence, basal, 24 h, PK04 Diversity Set, profiling panel (AID 1180).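 Also: RPMI8826 multiple myeloma cell line at 5000 cells per well.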 As to conditions: higher = more signal.
The target of experiment [10] is E3 ubiquitin-protein ligase XIAP (Homo sapiens) (UniProt P98170). As to the kind of experiment: small molecules binding XIAP protein – biophysical, small-molecule microarray, fluorescence 635 nm, primary screen (AID 1181).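 Also: score merges 667 nm emission and signal to noise over triplicate slides.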 As to conditions: higher = more signal.
E3 ubiquitin-protein ligase XIAP (Homo sapiens), sequence (P98170 whole entry, looked up, the tested form may be a part): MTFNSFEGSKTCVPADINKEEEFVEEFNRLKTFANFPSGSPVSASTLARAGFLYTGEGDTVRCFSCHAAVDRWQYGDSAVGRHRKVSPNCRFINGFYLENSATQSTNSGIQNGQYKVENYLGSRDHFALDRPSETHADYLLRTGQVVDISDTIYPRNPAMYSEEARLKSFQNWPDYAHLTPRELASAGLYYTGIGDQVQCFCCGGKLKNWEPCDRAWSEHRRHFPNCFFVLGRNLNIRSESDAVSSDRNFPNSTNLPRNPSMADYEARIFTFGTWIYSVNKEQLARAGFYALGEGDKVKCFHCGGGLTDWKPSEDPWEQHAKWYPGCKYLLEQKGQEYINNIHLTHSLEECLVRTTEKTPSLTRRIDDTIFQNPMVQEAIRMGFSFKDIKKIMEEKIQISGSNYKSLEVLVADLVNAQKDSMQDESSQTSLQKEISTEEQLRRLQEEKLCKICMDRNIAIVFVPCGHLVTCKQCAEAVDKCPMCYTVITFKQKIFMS
Experiment [11] concerns XIP peptide (Xip251-270) binding. Description: XIP fragment 251-270 binding compounds – biochemical, small-molecule microarray, fluorescence 635/667 nm, 0.1 µg/mL protein, primary screen (AID 1182). As to conditions: fluorescent protein binding, 635 nm, higher = more signal, called active from +8 up or from −8 down.
Another experiment has as its system XIP peptide (Xip251-270). Description: compounds binding XIP fragment 251-270 – biochemical, small-molecule microarray, fluorescence 635/667 nm, 0.5 µg/mL protein, primary screen (AID 1183). As to conditions: fluorescence 635 nm, higher = more signal.
Experiment [12] is described as follows: blood-stage malaria parasite viability loss – strain 3D7, DAPI fluorescence, 100 nL, primary screen (AID 1184).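 Also: parasites grown inside human red blood cells in medium with human serum.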 The conditions noted are these: P. falciparum 3D7 growth, 3 d, higher = more signal.
Experiment [13] deals with Homeobox protein Hox-A13 (Mus musculus) (UniProt Q62424). As to the kind of experiment: disruptors of Hoxa13 oligonucleotide interaction – biochemical, fluorescence polarization, labeled oligonucleotide, primary screen (AID 1185). As to conditions: Hoxa13:DNA binding, 15 min, higher = more signal, called active from +8 up or from −8 down. On the technique in general: Fluorescence polarisation rises when a labelled molecule tumbles more slowly, as on binding a larger partner.
Homeobox protein Hox-A13 (Mus musculus), sequence (Q62424 whole entry, looked up): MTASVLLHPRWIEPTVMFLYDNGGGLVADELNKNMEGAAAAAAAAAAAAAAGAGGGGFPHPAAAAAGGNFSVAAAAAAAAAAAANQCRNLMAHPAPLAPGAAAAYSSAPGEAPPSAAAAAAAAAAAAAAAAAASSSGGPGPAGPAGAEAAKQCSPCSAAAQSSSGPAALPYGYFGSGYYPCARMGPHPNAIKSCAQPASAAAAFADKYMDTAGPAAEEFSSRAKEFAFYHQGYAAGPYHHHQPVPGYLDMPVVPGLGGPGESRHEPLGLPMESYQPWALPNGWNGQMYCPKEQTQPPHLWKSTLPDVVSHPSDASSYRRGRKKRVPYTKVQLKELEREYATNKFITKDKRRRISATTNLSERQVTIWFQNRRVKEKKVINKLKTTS

Experiment [14] can be described thus: blockers of DNA damage checkpoint Chk1 activation – imaging, HeLa, hydroxyurea, phospho-Chk1 antibody, percent positive cells, primary screen (AID 1186). The conditions noted are these: hydroxyurea-induced phospho-Chk1 immunofluorescence imaging, higher = more signal.
The nature of experiment [15]: blockers of DNA damage checkpoint Chk1 activation – imaging, HeLa, hydroxyurea, phospho-Chk1 nuclear intensity, primary screen (AID 1187). As to conditions: hydroxyurea-induced phospho-Chk1 immunofluorescence imaging, higher = more signal.

SMILES strings stand for the structures. Activity calls are given as the source filed them. Unless noted, no rule for the calls is given here.

Dihydroorotate dehydrogenase (quinone), mitochondrial (Plasmodium falciparum (isolate 3D7)), sequence (Q08210 whole entry, looked up): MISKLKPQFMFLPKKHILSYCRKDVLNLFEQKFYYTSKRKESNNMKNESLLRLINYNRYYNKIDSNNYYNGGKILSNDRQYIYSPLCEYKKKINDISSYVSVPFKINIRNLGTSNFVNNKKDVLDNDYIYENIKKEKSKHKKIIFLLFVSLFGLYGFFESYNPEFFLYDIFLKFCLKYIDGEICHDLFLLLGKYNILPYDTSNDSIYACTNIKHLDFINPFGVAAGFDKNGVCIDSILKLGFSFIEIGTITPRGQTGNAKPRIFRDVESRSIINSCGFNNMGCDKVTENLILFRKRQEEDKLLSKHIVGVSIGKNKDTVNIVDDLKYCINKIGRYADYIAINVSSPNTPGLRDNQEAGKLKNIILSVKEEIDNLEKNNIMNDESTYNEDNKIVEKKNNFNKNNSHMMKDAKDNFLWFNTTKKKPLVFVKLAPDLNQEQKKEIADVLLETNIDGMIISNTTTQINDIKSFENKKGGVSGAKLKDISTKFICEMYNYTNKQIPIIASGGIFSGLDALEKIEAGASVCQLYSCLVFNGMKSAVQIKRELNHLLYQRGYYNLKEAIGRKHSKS

Take `CN(C)CCCCNC(=O)[C@H]1C[C@H]2C(=O)N[C@@H](CCCCN(C)C)C(=O)N2[C@H]1c1cccc(OCCO)c1`: the z-score is 1.11 in experiment [1]; 0.427 (inactive) in experiment [2]; 0.895 (inactive) in [3]; -1.48 (inactive) in experiment [5]; 0.807 (inactive) in experiment [6]; 0.0233 (inactive) in experiment [7]. Further, the z-score in experiment [8] is -0.0221 (inactive); in experiment [9], 0.45; in experiment [12], 0.649; in experiment [13], -3.26 (inactive); in experiment [14], 0.368 (inactive); in experiment [15], 0.217 (inactive). Besides, the composite z-score is -0.493 (inactive) in experiment [4], -0.0559 in experiment [10], 1.64 (inactive) in [11] and 0.675 in the experiment with XIP peptide (Xip251-270).

Regarding `CC(C)CN1C(=O)[C@@]2(Cc3ccccc31)c1ccccc1C(=O)N(Cc1ccccc1C(F)(F)F)[C@H]2c1ccc(CO)cc1`, the z-score was 0.869 in experiment [1]; -1.94 (inactive) in experiment [2]; -0.696 (inactive) in experiment [3]; -0.103 (inactive) in experiment [5]; -2.06 (inactive) in experiment [6]; 0.897 (inactive) in experiment [7]. Also, the z-score in experiment [8] is 1.72 (inactive); in experiment [9], 0.478; in experiment [12] it was -0.141; in experiment [13] it was 0.0026 (inactive); in experiment [14], -0.417 (inactive); in experiment [15], -0.408 (inactive). Besides, the composite z-score in experiment [4] was -4.83 (inactive); in experiment [10] it was 0.661; in experiment [11], -0.334 (inactive); in the experiment with XIP peptide (Xip251-270), -0.0449.

With `CC[C@H]1C2=C3C(CC[C@H]4C(OCc5ccc(F)cc5C(F)(F)F)OC[C@](C)([C@@H]34)N(C(=O)OC(C)(C)C)C2)C2COC(=O)OCC21` (some centres not stated), the z-score in experiment [1] was -1.12; in experiment [2], 0.485 (inactive); in experiment [3] it was -1.46 (inactive); in [5], 0.551 (inactive); in experiment [6] it was 0.368 (inactive); in experiment [7], -0.678 (inactive). Moreover, the z-score in experiment [8] was -0.36 (inactive); in [9], -0.556; in [12], -0.749; in [13], -3.54 (inactive); in experiment [14], 1.23 (inactive); in experiment [15], 0.722 (inactive). Moreover, the composite z-score in [4] is 0.0979 (inactive); in [10] it was 0.131; in experiment [11], 3.17 (inactive); in the experiment on XIP peptide (Xip251-270) it was 0.393.

For the molecule `Cc1ccc(S[C@]2(C(=O)NCCN3CCOCC3)CC(=O)N(Cc3ccccc3C(F)(F)F)[C@@H]2c2ccc(CO)cc2I)cc1`, the z-score in experiment [1] was 0.628; in experiment [2] it was -3.34 (inactive); in experiment [3], -2.71 (inactive); in experiment [5], 0.875 (inactive); in experiment [6], -1.57 (inactive); in [7], 0.142 (inactive). Further, the z-score in experiment [8] was 0.0559 (inactive); in [9] it was -2.22; in experiment [12], -0.701; in [13], -3.32 (inactive); in [14], 0.354 (inactive); in experiment [15], 0.873 (inactive). The composite z-score in experiment [4] was -0.323 (inactive); in experiment [10], -0.17; in experiment [11] it was 0.109 (inactive); with XIP peptide (Xip251-270), 0.895.

Turning to `CCCCN1CC=CC23O[C@@H]4/C=C\CCC(C)OC(=O)C4[C@H]2C(=O)N(CCCCCCO)[C@@H]3C1=O` (some centres not stated), the z-score in experiment [1] was 0.634; in [2], 0.14 (inactive); in experiment [3] it was 0.234 (inactive); in experiment [5] it was 0.109 (inactive); in experiment [6] it was 0.432 (inactive); in experiment [7] it was 0.666 (inactive). Moreover, the z-score is 0.544 (inactive) in experiment [8]; 0.981 in experiment [9]; 0.11 in [12]; -4.7 (inactive) in experiment [13]; -0.494 (inactive) in experiment [14]; 0.339 (inactive) in experiment [15]. Further, the composite z-score in experiment [4] is -0.524 (inactive); in experiment [10], 0.0081; in experiment [11], 0.879 (inactive); with XIP peptide (Xip251-270) it was 0.0096.

Regarding `CN1C(=O)C2C=CC(C(O)Cc3ccccc3)N(N(c3ccccc3)c3ccccc3)C2C1=O` (configuration not stated), the z-score in experiment [1] is -0.567; in [2], -0.519 (inactive); in [3], -1.62 (inactive); in experiment [5], 0.543 (inactive); in experiment [6], 0.303 (inactive); in experiment [7], -0.804 (inactive). Moreover, the z-score in experiment [8] is -0.233 (inactive); in experiment [9] it was -0.855; in experiment [12], -0.077; in experiment [13] it was -2.48 (inactive); in [14], 0.077 (inactive); in experiment [15], -0.0628 (inactive). Moreover, the composite z-score in experiment [4] was -0.443 (inactive); in [10], 0.0918; in experiment [11] it was -0.072 (inactive); with XIP peptide (Xip251-270) it was 0.645.

Take `COCC(=C=CC[C@H](O)c1ccc(OCCO)cc1)C[C@H](O)COCc1ccccc1`: the z-score in experiment [1] is 0.993; in experiment [2], -1.49 (inactive); in [3], 1.18 (inactive); in [5], 0.33 (inactive); in experiment [6], -1.3 (inactive); in [7], 0.979 (inactive). Further, the z-score in experiment [8] is 0.921 (inactive); in experiment [9] it was 1.51; in experiment [12] it was -2.74; in experiment [13], -5.25 (inactive); in [14], -0.364 (inactive); in experiment [15], 0.19 (inactive). In addition, the composite z-score was -0.95 (inactive) in [4], -0.0238 in [10], -0.0114 (inactive) in experiment [11] and 0.698 in the experiment with XIP peptide (Xip251-270).
